# Results filed as inconclusive are left out. Entries that show only a call come without a potency. Calls of active or inactive are those of the source. Unless noted, the call rests on the fitted dose curve; in most records, active means well fitted curve in the direction sought with a large enough effect; inconclusive means small, poorly fitted or top-dose-only effect, or another doubt; inactive means no such curve, though single readings can be large; an effect the other way counts as inactive or inconclusive. Peptide text beside a SMILES is read from it.
# Columns and labels:
# [1] = qHTS Assay for Identification of Small Molecule Agonists for NFkB Signaling Pathway (AID 928; calls by dose curve); details: NFkB beta-lactamase reporter cells, blue/green ratio
# Summary of the method: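 ME-180 NFkB-bla cells carry a beta-lactamase reporter under an NFkB response element. Compound plus 10 pM TNF alpha (final) was applied for 5 hrs at 37 C. After 2 hrs with LiveBLAzer substrate, 460/530 nm emission was read at 405 nm excitation.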
# [2] = target: Pyruvate kinase (Leishmania mexicana) (UniProt Q27686); test: qHTS Validation Assay for Inhibitors of Leishmania Mexicana Pyruvate Kinase (AID 945); further: potency means the concentration at half of the fitted maximal effect; details: purified L. mexicana pyruvate kinase, enzyme activity, E451W mutant enzyme; series mostly up to 57.5 µM
# Summary of the method: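 An endpoint luciferase assay: 0.2 nM LmPYK E451W turns over 0.5 mM PEP with 0.1 mM ADP for 1 h at room temperature, pH 7.2, before PKLight addition. Values are normalized to DMSO-only wells.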
# [3] = qHTS Assay for Identification of Small Molecule Agonists for Thrombopoietin (TPO) Signaling Pathway (AID 917); details: TPO signaling pathway reporter cells, agonist qHTS, stimulated with TPO at its EC50; series mostly up to 38.5 µM; further: potency means the concentration at half of the fitted maximal effect
# Summary of the method: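 We measured Glycoprotein IIb promoter–luciferase output in IL-3-starved Ba/F3 murine cells expressing the human TPO receptor after 24 hrs at 37 C with compounds and 26 pM TPO.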
# [4] = Confirmation and Secondary Assay for Modulators of Hemoglobin Beta Chain Splicing at IVS2 705 locus (AID 930); details: HeLa EGFP-705 splicing reporter, GFP fluorescence, 48 h; series mostly up to 46.1 µM;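 further: GFP fluorescence per well restored by corrected splicing of the IVS2-705 intron in EGFP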; further: potency means the concentration at half of the fitted maximal effect
# Summary of the method: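 Per-well GFP, captured at 1 x 8 µm resolution with 488 nm excitation, served as the read-out for HeLa EGFP-705 cells incubated 2 days with test compound versus DMSO.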
# [5] = target: Muscarinic acetylcholine receptor M1 (Rattus norvegicus) (UniProt P08482); test: qHTS Assay for Antagonists of Acetylcholine Muscarinic M1 Receptor: Kinetic Measurement of Intracellular Calcium Response (AID 943); details: M1-expressing cells, kinetic intracellular calcium fluorescence; series mostly up to 35.3 µM; further: nearly all actives have a fitted effect of over 75% in size; further: potency means the concentration at half of the fitted maximal effect
# Summary of the method: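 Intracellular calcium flux, recorded with Fluo-4 in a kinetic plate reader, served as signal; the response to carbachol at EC80 (100 nM final) was taken as maximal over minimal fluorescence after a 10 min compound pre-incubation in rat M1-CHO cells.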
# [6] = target: Muscarinic acetylcholine receptor M1 (Rattus norvegicus) (UniProt P08482); test: qHTS Assay for Antagonists of Acetylcholine Muscarinic M1 Receptor: Measurement of IP-One Response (AID 944); details: CHO-M1 cells, IP-One HTRF, antagonist mode; series mostly up to 46.1 µM; further: nearly all actives have a fitted effect of over 75% in size; further: potency means the concentration at half of the fitted maximal effect
# Summary of the method: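 Steps: plate transfected CHO-M1 cells overnight; add test compound, 10 min; add carbachol (200 nM, EC80) in stimulation buffer with LiCl; incubate 30 min; add labelled IP1 tracer and anti-IP1 antibody in lysis buffer; read HTRF after 10 min.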
# [7] = qHTS Assay for Identification of Small Molecule Antagonists for Thrombopoietin (TPO) Signaling Pathway (AID 918); details: TPO-dependent cell signaling reporter, antagonist mode; further: potency means the concentration at half of the fitted maximal effect; nearly all actives have a fitted effect of over 60% in size
# Summary of the method: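 First, Ba/F3 reporter cells expressing human TPO receptor were held overnight without IL-3. Next, compound and 26 pM TPO were added. After 24 hrs incubation at 37 C, luciferase luminescence under the Glycoprotein IIb promoter was recorded.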
# [8] = MultiTox-Fluor Cytotoxicity Assay - LYMP1-001 - Dead Cells (AID 946); details: LYMP1-001 lymphoblastoid cells, dead-cell protease fluorescence; series mostly up to 92.2 µM;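 further: cells exposed to compound for 16 h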; further: potency means the concentration at half of the fitted maximal effect
# Summary of the method: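 LYMP1-001 lymphoblastoid cells (2500/well) treated 16 h at 37 C. Dead-cell protease cleavage of bis-AAF-R110 read at Ex/Em 485/520. Normalized to DMSO and 15 uM tetraoctylammonium bromide; AC50 from Hill fits.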
# [9] = MultiTox-Fluor Cytotoxicity Assay - LYMP1-001 - Live Cells (AID 947); details: LYMP1-001 lymphoblastoid cells, live-cell protease fluorescence viability; series mostly up to 92.2 µM; further: potency means the concentration at half of the fitted maximal effect
# [10] = Cell Viability - LYMP1-002 - Assay at 16 hr (AID 948); details: LYMP1-002 lymphoblastoid cell viability; series mostly up to 92.2 µM; further: potency means the concentration at half of the fitted maximal effect
# Summary of the method: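 Acute cytotoxicity is scored as a concentration-dependent fall in intracellular ATP in a human lymphoblastoid line (LYMP1-002) after 16 hr compound exposure at 37 C, measured by luciferase luminescence.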
# Sequence of Muscarinic acetylcholine receptor M1 (Rattus norvegicus) (P08482 whole entry, looked up): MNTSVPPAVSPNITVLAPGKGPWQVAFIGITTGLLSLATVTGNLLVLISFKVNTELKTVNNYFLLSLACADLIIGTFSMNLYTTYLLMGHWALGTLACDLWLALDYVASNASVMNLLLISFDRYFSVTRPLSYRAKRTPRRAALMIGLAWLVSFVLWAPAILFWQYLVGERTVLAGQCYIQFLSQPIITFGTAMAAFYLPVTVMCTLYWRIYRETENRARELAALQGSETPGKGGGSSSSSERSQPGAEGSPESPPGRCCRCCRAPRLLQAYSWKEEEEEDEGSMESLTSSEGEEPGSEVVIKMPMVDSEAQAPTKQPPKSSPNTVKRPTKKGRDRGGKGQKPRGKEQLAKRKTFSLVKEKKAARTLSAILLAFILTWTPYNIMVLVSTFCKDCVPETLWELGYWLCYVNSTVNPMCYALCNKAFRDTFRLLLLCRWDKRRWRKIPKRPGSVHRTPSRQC
# Sequence of Pyruvate kinase (Leishmania mexicana) (Q27686 2-499 E452W): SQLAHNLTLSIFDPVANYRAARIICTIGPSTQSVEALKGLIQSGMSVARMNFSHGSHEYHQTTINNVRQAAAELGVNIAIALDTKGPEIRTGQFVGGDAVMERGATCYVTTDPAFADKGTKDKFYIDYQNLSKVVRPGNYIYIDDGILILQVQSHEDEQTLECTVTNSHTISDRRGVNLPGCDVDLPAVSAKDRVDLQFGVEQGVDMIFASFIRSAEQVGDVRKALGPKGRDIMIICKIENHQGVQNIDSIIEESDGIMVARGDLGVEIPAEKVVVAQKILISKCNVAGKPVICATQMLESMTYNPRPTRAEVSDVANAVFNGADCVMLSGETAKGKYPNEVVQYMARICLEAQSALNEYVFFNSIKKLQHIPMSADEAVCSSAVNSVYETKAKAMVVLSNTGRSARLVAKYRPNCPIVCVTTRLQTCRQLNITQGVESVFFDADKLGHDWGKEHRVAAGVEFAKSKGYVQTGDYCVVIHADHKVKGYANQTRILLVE
smiles,measurement,setting,value
O=c1cc(N2CCOCC2)oc2c(-c3ccccc3)cccc12,Potency,[1],7.08 µM (active)
same,Potency,[2],inactive
NC(=NCc1ccccc1)NC(=O)c1nc(Cl)c(N)nc1N,Potency,[3],12.6 µM (active)
same,Potency,[4],inactive
same,Potency,[2],inactive
Nc1nc(OCc2ccccc2)c2[nH]cnc2n1,Potency,[3],inactive
same,Potency,[5],inactive
same,Potency,[6],inactive
same,Potency,[2],inactive
Cc1c(OCC(F)(F)F)ccnc1CS(=O)c1nc2ccccc2[nH]1 (stereo not given),Potency,[3],inactive
same,Potency,[4],inactive
same,Potency,[6],inactive
same,Potency,[2],inactive
O=C(CCc1ccc(O)cc1)c1c(O)cc(O)cc1O,Potency,[3],inactive
same,Potency,[4],inactive
same,Potency,[5],inactive
same,Potency,[6],inactive
same,Potency,[2],inactive
COc1ccc2cc([C@H](C)C(=O)O)ccc2c1,Potency,[3],inactive
same,Potency,[2],inactive
S=c1nc[nH]c2nc[nH]c12,Potency,[4],6.31 µM (active)
C[C@H](Cc1ccc(O)c(O)c1)[C@@H](C)Cc1ccc(O)c(O)c1,Potency,[7],5.01 µM (active)
same,Potency,[6],inactive
same,Potency,[2],inactive
Cc1cc(C2CCCCC2)n(O)c(=O)c1,Potency,[4],inactive
CN1CCC(=C2c3ccccc3CCc3sccc32)CC1,Potency,[4],inactive
O=C(O)c1cc(=O)c2c(OCC(O)COc3cccc4oc(C(=O)O)cc(=O)c34)cccc2o1,Potency,[4],inactive
NNc1nncc2ccccc12,Potency,[3],0.0398 µM (active)
same,Potency,[4],inactive
Cc1nc2n(c(=O)c1CCN1CCC(c3noc4cc(F)ccc34)CC1)CCCC2,Potency,[3],inactive
same,Potency,[2],inactive
CC1(C)NC(=O)N(c2ccc([N+](=O)[O-])c(C(F)(F)F)c2)C1=O,Potency,[3],inactive
same,Potency,[4],inactive
same,Potency,[2],inactive
O=C(O)c1cn(-c2ccc(F)cc2)c2cc(N3CCNCC3)c(F)cc2c1=O,Potency,[4],inactive
O=c1c(O)c(-c2cc(O)c(O)c(O)c2)oc2cc(O)cc(O)c12,Potency,[7],10 µM (active)
same,Potency,[5],inactive
same,Potency,[6],inactive
same,Potency,[2],inactive
CCN(CCO)CCCC(C)Nc1ccnc2cc(Cl)ccc12 (stereo not given),Potency,[4],inactive
CNC[C@H](O)c1ccc(O)c(O)c1,Potency,[3],inactive
same,Potency,[2],inactive
Nc1nc(Cl)nc2c1ncn2[C@H]1C[C@H](O)[C@@H](CO)O1,Potency,[4],inactive
O=C(c1ccccc1)c1ccc2n1CCC2C(=O)O (stereo not given),Potency,[4],inactive
NCCCCNCCCN,Potency,[7],6.31 µM (active)
same,Potency,[4],inactive
same,Potency,[5],inactive
same,Potency,[2],inactive
Nc1cc(C(Cl)=C(Cl)Cl)c(S(N)(=O)=O)cc1S(N)(=O)=O,Potency,[4],inactive
Cc1cccc(C#Cc2ccccc2)n1,Potency,[3],1 µM (active)
same,Potency,[2],15.8 µM (active)
CCCOc1ccc2nc(NC(=O)OC)[nH]c2c1,Potency,[4],inactive
O=Nc1c(-c2c(O)[nH]c3cc(Br)ccc23)[nH]c2ccccc12,Potency,[3],0.251 µM (active)
same,Potency,[5],0.1 µM (active)
same,Potency,[6],14.1 µM (active)
O=C(O)c1cccnc1Nc1cccc(C(F)(F)F)c1,Potency,[3],inactive
same,Potency,[4],inactive
same,Potency,[2],inactive
COc1ccccc1N1CCN(CCN(C(=O)C2CCCCC2)c2ccccn2)CC1,Potency,[3],inactive
same,Potency,[5],inactive
same,Potency,[2],inactive
CCN(CC)C(=S)SSC(=S)N(CC)CC,Potency,[7],0.398 µM (active)
same,Potency,[4],inactive
same,Potency,[6],inactive
O=C(NC(Cc1cc(=O)[nH]c2ccccc12)C(=O)O)c1ccc(Cl)cc1 (stereo not given),Potency,[4],inactive
COC(=O)[C@H](Cc1ccccc1)NC(=O)[C@@H](N)CC(=O)O (H-Asp-Phe-OMe),Potency,[8],inactive
same,Potency,[9],inactive
same,Potency,[10],inactive
COc1c2occc2cc2ccc(=O)oc12,Potency,[4],inactive
same,Potency,[8],inactive
same,Potency,[9],inactive
same,Potency,[10],inactive
c1ccc2[nH]c(-c3cscn3)nc2c1,Potency,[4],inactive
same,Potency,[8],inactive
same,Potency,[9],inactive
same,Potency,[10],inactive
O=c1ccc2ccc(O)c(O)c2o1,Potency,[5],inactive
same,Potency,[2],inactive
CC(=O)Nc1ccc(O)cc1,Potency,[8],inactive
same,Potency,[9],inactive
same,Potency,[10],inactive
CC1Cc2ccccc2N1NC(=O)c1ccc(Cl)c(S(N)(=O)=O)c1 (stereo not given),Potency,[4],inactive
CCCc1cc(=O)[nH]c(=S)[nH]1,Potency,[4],inactive
same,Potency,[8],inactive
same,Potency,[9],inactive
same,Potency,[10],inactive
Cc1ncc([N+](=O)[O-])n1CC(C)O (stereo not given),Potency,[4],inactive
Cc1cc2cc3c(C)cc(=O)oc3c(C)c2o1,Potency,[4],inactive
CC1(C)C(=O)N(CCN2CCC(C(=O)c3ccc(F)cc3)CC2)c2ccccc21,Potency,[2],inactive
Cc1ccc(C)c(OCCCC(C)(C)C(=O)O)c1,Potency,[4],inactive
same,Potency,[8],inactive
same,Potency,[9],inactive
same,Potency,[10],inactive
CN(C)CCc1c[nH]c2ccc(Cn3cncn3)cc12,Potency,[4],inactive
NS(=O)(=O)c1cc(C(=O)O)c(NCc2ccco2)cc1Cl,Potency,[4],inactive
same,Potency,[8],inactive
same,Potency,[9],inactive
same,Potency,[10],inactive
O=c1oc2cc(O)ccc2s1,Potency,[4],inactive
CCc1nc(N)nc(N)c1-c1ccc(Cl)cc1,Potency,[4],inactive
same,Potency,[8],inactive
same,Potency,[9],inactive
same,Potency,[10],inactive
O=C1c2ccccc2-c2n[nH]c3cccc1c23,Potency,[5],inactive
same,Potency,[6],inactive
same,Potency,[2],inactive
O=c1c(O)c(-c2ccc(O)cc2O)oc2cc(O)cc(O)c12,Potency,[4],inactive
same,Potency,[6],inactive
same,Potency,[2],inactive
Cc1cccc(CN2CCN(C(c3ccccc3)c3ccc(Cl)cc3)CC2)c1 (stereo not given),Potency,[4],inactive
CC(C)c1ccc2c(c1)c(SC(C)(C)C)c(CC(C)(C)C(=O)O)n2Cc1ccc(Cl)cc1,Potency,[6],inactive
same,Potency,[2],inactive
CS(=O)(=O)OCCCCOS(C)(=O)=O,Potency,[4],inactive
same,Potency,[8],inactive
same,Potency,[9],inactive
same,Potency,[10],inactive
CN(C)c1ccc2nc3ccc(=[N+](C)C)cc-3sc2c1,Potency,[8],10 µM (active)
same,Potency,[9],10 µM (active)
same,Potency,[10],12.6 µM (active)
Oc1ccc(-c2nc(-c3ccc(F)cc3)c(-c3ccncc3)[nH]2)cc1,Potency,[5],inactive
same,Potency,[6],inactive
same,Potency,[2],inactive
Cc1cc2c(s1)Nc1ccccc1N=C2N1CCN(C)CC1,Potency,[4],inactive
CC(=O)N1CCN(c2ccc(OC[C@H]3CO[C@](Cn4ccnc4)(c4ccc(Cl)cc4Cl)O3)cc2)CC1,Potency,[2],inactive
Cc1cc(O)c2c(c1)C(=O)c1cc(O)cc(O)c1C2=O,Potency,[5],inactive
same,Potency,[6],inactive
same,Potency,[2],inactive
same,Potency,[8],inactive
same,Potency,[10],inactive
Nc1ccc(S(N)(=O)=O)cc1,Potency,[4],inactive
same,Potency,[8],inactive
same,Potency,[9],inactive
same,Potency,[10],inactive
O=C1NC(=O)C(c2ccccc2[N+](=O)[O-])=C1Nc1ccc(O)c(Cl)c1,Potency,[5],inactive
same,Potency,[2],inactive
CN1C(C(=O)Nc2ccccn2)=C(O)c2sccc2S1(=O)=O,Potency,[4],inactive
CCCCC(CC)COC(=O)C(C#N)=C(c1ccccc1)c1ccccc1 (stereo not given),Potency,[8],inactive
same,Potency,[9],inactive
same,Potency,[10],inactive
Cc1ccc(S(=O)(=O)NC(=O)NN2CC3CCCC3C2)cc1 (stereo not given),Potency,[4],inactive

# Source: PubChem BioAssay (NCATS)
